# Bioassay records as filed in PubChem BioAssay.
# A selection: hits, their analogues and other compounds. The true share with any hit is near 8.2%.
# ELG1 repair inh: blocks ELG1-dependent DNA repair in HEK293T cells | HEK293T ELG1-luciferase reporter, luminescence, 16 h; DNA damage induced by 5-fluorouridine | Potency, µM (top dose mostly 46.1 µM), actives largely listed as inhibitors | 2.3% of 330,000 active | AID 504467; further: nearly all actives have a fitted effect of over 55% in size
#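 DMSO vehicle served as the neutral condition. Each well held 2,000 cells given 5-fluorouridine plus compound; after 16 hr at 37 °C/5% CO2, ONE-Glo was added and luciferase measured 30 min later.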
# SW480 rereplic: inducers of DNA re-replication in SW480 colon cancer cells. Potency, µM (highest dose often 46.1 µM), actives largely listed as activators. SW480 DNA re-replication, Hoechst DNA content imaging, 48 h. 1.8% of 340,000 active; further: nearly all actives have a fitted effect of over 55% in size
#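 Image-based DNA-content assay: after two days of treatment, nuclei were labelled with the DNA dye Hoechst and imaged, and hits were compounds raising the count of nuclei showing high fluorescence intensity.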
# MCF10A rereplic: induces DNA re-replication in MCF 10a normal breast cells. AID 624296. MCF 10A DNA re-replication, Hoechst nuclear intensity, 48 h. 2.9% of 350,000 active. Potency, µM (highest dose often 46.1 µM), most hits filed as activators; further: nearly all actives have a fitted effect of over 50% in size
# KB-3-1 tox: kills parental KB-3-1 adenocarcinoma cells. Potency, µM (titrated, usually from 46.1 µM), hits mostly cytotoxic. 1.4% of 400,000 active. KB-3-1 viability, CellTiter-Glo ATP luminescence, 72 h; further: nearly all actives have a fitted effect of over 60% in size
#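 Here the drug-naive KB-3-1 line serves as comparator for MDR sub-line selectivity; cells received compound titrations, 72 h at 37 °C, then CellTiter-Glo readout.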
# KB-V1 cytotox: kills drug-selected multidrug resistant KB-V1 cells; 3.4% of 400,000 active; AID 1347076; Potency, µM (highest dose often 46.1 µM), hits mostly cytotoxic; KB-V1 MDR cells viability, CellTiter-Glo, 72 h; further: nearly all actives have a fitted effect of over 60% in size
#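 KB-V1 MDR subline cells in DMEM (phenol-red free, 10% FBS) exposed to compounds in qHTS concentration series for 72 h at 37 degrees C. Viability read by CellTiter-Glo luminescence; concentration-effect curves fitted after normalization and correction.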
# A number is an active result; i = inactive; ? = inconclusive; nt = not tested or not shown; ! = not active in a repeat; [ ] = another dose, or the depositor's remark. The call rests on the fitted dose curve; in most records, active means well fitted curve in the direction sought with a large enough effect; inconclusive means small, poorly fitted or top-dose-only effect, or another doubt; inactive means no such curve, though single readings can be large; an effect the other way counts as inactive or inconclusive.
SMILES,ELG1 repair inh,SW480 rereplic,MCF10A rereplic,KB-3-1 tox,KB-V1 cytotox
CCc1nnc(SC(CC)C(=O)NCCOC)c2cc3occc3n12 (stereo not drawn),nt,nt,nt,i,i
Cc1cccc(Cn2c(Cc3ccccc3)nc3ccccc32)c1,i,i,i,i,21µM!
COc1ccccc1N1CCN(C(=O)CSc2nc3ccccc3nc2N2CCCCC2)CC1,16µM,i,?,i,i
COc1ccccc1NS(=O)(=O)c1cc(NC(=O)c2sccc2C)ccc1N1CCOCC1,i,i,i,i,i
COc1ccc2cnn(CCOc3cc(C)ccc3C(C)C)c(=O)c2c1OC,?,?,?,i,6.51µM
COC(=O)c1cc(OC)c(OC)cc1NC(=O)c1ccc(C)o1,23µM,i,i,i,?
COc1ccc(/C(C)=N/Nc2ncc(Cl)cc2Cl)c(O)c1,i,?,16.4µM,i,?
FC(F)Oc1ccc(NC(=S)NC23CC4CC(CC(C4)C2)C3)cc1,i,i,i,23.1µM,16.4µM
O=C1OCCN1C(=O)[C@H]1[C@H](c2ccccc2)C(c2ccccc2)=NN1c1ccc(Br)cc1,i,18.4µM,?,i,i
COc1cc(Nc2c3ccccc3nc3ccccc23)cc(OC)c1OC,i,23µM,?,?,?
Oc1ccc(N2CCN(c3ccnc4cc(Cl)ccc34)CC2)cc1,?,?,?,16µM,15µM
Cc1ccc(NC(=O)C(=Cc2ccc(C(=O)O)cc2)C(=O)Nc2ccc(C)cc2C)c(C)c1,16.4µM,18.4µM,2.59µM,?,?
Nc1ncc([N+](=O)[O-])cc1S(=O)(=O)c1ccccc1,nt,i,i,i,i
COc1ccc(OC)c(NC(=O)C2(C)CCN2C(=O)C2(c3ccc(Cl)cc3)CCC2)c1 (stereo not drawn),nt,nt,nt,i,i
N#Cc1ccccc1OCCCNC1CCCC1,i,i,i,i,i
COc1ccc(/C=N/NC(=O)c2c(C)nc3ccc(Br)cn23)cc1OC,i,i,?,i,i
Cc1cc(NC(=O)c2cccc(S(=O)(=O)N(C)C)c2)n(-c2ccccn2)n1,?,i,?,i,9.2µM
O=C1C(NS(=O)(=O)c2ccccc2)=C(N2CCN(c3ccc(F)cc3)CC2)C(=O)c2ccccc21,23µM,i,i,?,?
COC1=C(Nc2ccc(C)cc2)C(=O)c2ccccc2C1=O,?,?,?,i,18µM
Cc1ccc(C(=O)NCCSc2ccc(Cl)cc2)cc1S(=O)(=O)Nc1ccccc1,20.6µM,?,?,i,?
CCCNC(=S)N(Cc1ccccc1)Cc1nc2ccccc2c(=O)[nH]1,?,i,i,?,5.2µM
CCN(CC)CCCCN1c2ccccc2Sc2ccccc21,i,18µM,26µM,?,?
Cc1cccc(NC(=O)c2cc(NC(=O)C3CCCCC3C(=O)O)ccc2N2CCCCC2)c1 (stereo not drawn),i,i,15µM,i,i
COc1ccc(NC(=O)N2CCCc3ccccc32)cc1,?,i,i,i,i
CCCOc1ccc2ccccc2c1/C=N/n1c(C)nnc1-n1nc(C)cc1C,?,20.6µM,10.3µM,5.17µM,5.8µM
SMILES,ELG1 repair inh,SW480 rereplic,MCF10A rereplic,KB-3-1 tox,KB-V1 cytotox
Cc1ccc(Cn2nc(C)c(NC(=O)CCCn3nc([N+](=O)[O-])c(Cl)c3C)c2C)cc1,i,i,i,i,?
CCCCNC(=O)Oc1ccc(C(=O)N2c3ccccc3NC(=O)C2C)cc1 (stereo not drawn),i,i,i,i,?
COc1ccccc1N1CCN(CCC(=O)Nc2ccc3c(c2)OCO3)CC1,i,i,i,i,21µM
COc1cccc(NS(=O)(=O)c2ccc3[nH]cc(C(=O)NCCC(C)C)c(=O)c3c2)c1,18.4µM,i,i,?,i
CN1CCN(C(=S)Nc2cccc(Cl)c2)CC1,i,i,i,i,13µM
Cc1noc(C)c1C(=O)OC(C)C(=O)c1ccc(C(C)(C)C)cc1 (stereo not drawn),nt,nt,nt,i,i
